The source of these data is paper PMC11062922 (Nature Chemical Biology, 2023).

The structures appear in SMILES notation. Read-outs that look alike come from different tables or passages of the source.

One assay deals with ACOX1. Also noted: species or system human, MV4-11 + K-562 + COLO205 + SK-N-BE2 + OVCAR-8. The settings on record: read-out: apparent Kd, n = 1.
Another assay deals with CSNK2A2. Also noted: species or system human, MV4-11 + K-562 + COLO205 + SK-N-BE2 + OVCAR-8. The settings on record: read-out: apparent Kd, n = 1.
For a further assay, the system named is HCK. Further details: species or system human, MV4-11 + K-562 + COLO205 + SK-N-BE2 + OVCAR-8. The following applies: read-out: apparent Kd, n = 1.
For the next assay, the target named is Q6ZSR9 (human, UniProt Q6ZSR9). Further details: species or system MV4-11 + K-562 + COLO205 + SK-N-BE2 + OVCAR-8. The following applies: read-out: apparent Kd; compound concentrations: 100 nM and 1000 nM (sheet 'Samples'), CATDS: 3.9115403920336002E-2; n = 1.
Sequence of Q6ZSR9 (Q6ZSR9 whole entry, looked up): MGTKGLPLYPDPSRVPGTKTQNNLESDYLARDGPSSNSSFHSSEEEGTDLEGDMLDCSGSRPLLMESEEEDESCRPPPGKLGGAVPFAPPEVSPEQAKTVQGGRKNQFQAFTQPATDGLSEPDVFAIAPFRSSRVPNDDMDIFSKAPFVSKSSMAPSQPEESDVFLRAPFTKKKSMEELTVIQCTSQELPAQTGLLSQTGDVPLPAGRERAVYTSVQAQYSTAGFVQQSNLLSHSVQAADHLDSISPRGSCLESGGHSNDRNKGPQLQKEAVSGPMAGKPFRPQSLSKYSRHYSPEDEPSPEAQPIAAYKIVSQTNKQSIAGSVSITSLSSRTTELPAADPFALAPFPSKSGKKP
The next assay relates to CLK1. Also noted: species or system human, MV4-11 + K-562 + COLO205 + SK-N-BE2 + OVCAR-8. The settings on record: read-out: apparent Kd; compound concentrations:100 nM and 1000 nM (sheet 'Samples'); n = 1.
A further assay relates to FRK. Further details: species or system human, MV4-11 + K-562 + COLO205 + SK-N-BE2 + OVCAR-8. The following applies: read-out: apparent Kd, compound concentrations: 100 nM and 1000 nM (sheet 'Samples'), n = 1.
Another assay concerns GAK. Further details: species or system human, MV4-11 + K-562 + COLO205 + SK-N-BE2 + OVCAR-8. The following applies: read-out: apparent Kd; compound concentrations: 100 nM and 1000 nM (sheet 'Samples'), CATDS: 9.1160563566663896E-2; n = 1.
A further assay relates to RIPK2. Also noted: species or system human, MV4-11 + K-562 + COLO205 + SK-N-BE2 + OVCAR-8. The settings on record: read-out: apparent Kd, n = 1.
Another assay relates to FYN. Also noted: species or system human, MV4-11 + K-562 + COLO205 + SK-N-BE2 + OVCAR-8. The settings on record: read-out: apparent Kd; compound concentrations: 100 nM and 1000 nM (sheet 'Samples'), CATDS: 3.5075113560986498E-2; n = 1.
In another assay the test system is PTK6. Also noted: species or system human, MV4-11 + K-562 + COLO205 + SK-N-BE2 + OVCAR-8. The settings on record: read-out: apparent Kd; compound concentrations: 100 nM and 1000 nM (sheet 'Samples'), CATDS: 4.3994171841747899E-2; n = 1.
Another assay deals with RET. Also noted: species or system human, MV4-11 + K-562 + COLO205 + SK-N-BE2 + OVCAR-8. The settings on record: read-out: apparent Kd; compound concentrations: 100 nM and 1000 nM (sheet 'Samples'), CATDS: 0.126907733860845; n = 1.
A further assay concerns RIPK3. Also noted: species or system human, MV4-11 + K-562 + COLO205 + SK-N-BE2 + OVCAR-8. The following applies: read-out: apparent Kd; compound concentrations: 100 nM and 1000 nM (sheet 'Samples'), CATDS: 3.6654773493518103E-2; n = 1.
The mark [1] stands for this setting: compound concentrations:100 nM and 1000 nM (sheet 'Samples').

As to `COc1cc2ncn(-c3cc(OCc4sccc4Cl)c(C(N)=O)s3)c2cc1OC` [GSK448459A], in the assay with ACOX1 (setting [1]), the potency estimated from few doses was 1.27 µM. For the molecule `Cc1ccc(NC(=O)c2ccc(Cl)cc2)cc1-c1ccc(C(=O)Nc2ccncc2)cc1` [GSK1398467A], the potency estimated from few doses with ACOX1 (compound concentrations: 100 nM and 1000 nM (sheet 'Samples'), CATDS: 0.25978974702241497) was 0.761 µM. With `Cn1cc(C2=C(c3cn(CCCCCO)c4ccccc34)C(=O)NC2=O)c2ccccc21` [RO0318053-000], in the assay on ACOX1 (compound concentrations: 100 nM and 1000 nM (sheet 'Samples'), CATDS: 0.35843240047959801), the potency estimated from few doses was 0.0341 µM. Turning to `Cn1cc(C2=C(c3ccccc3[N+](=O)[O-])C(=O)NC2=O)c2ccccc21` [RO0317753-000], the potency estimated from few doses with ACOX1 (compound concentrations: 100 nM and 1000 nM (sheet 'Samples'), CATDS: 8.6924247533373397E-2) is 0.891 µM. Turning to `CCS(=O)(=O)c1ccc(OC)c(Nc2ncc(-c3cccc(F)c3)o2)c1` [GW621970X_KCGS], the potency estimated from few doses with CSNK2A2 (setting [1]) is 2.01 µM.

Consider `COc1ccc(S(=O)(=O)NC2CCN(c3cc(C)nc(Nc4cccc(C#N)c4)n3)CC2)cc1.O=C(O)C(F)(F)F` [GSK1653539A], for which the potency estimated from few doses with ACOX1 (compound concentrations: 100 nM and 1000 nM (sheet 'Samples'), CATDS: 0.290276615306997) is 1.77 µM.

Take `COc1ccc(C2=C(c3cn(C)c4ccccc34)C(=O)NC2=O)cc1OC` [RO3206363-000]: the potency estimated from few doses with ACOX1 (compound concentrations: 100 nM and 1000 nM (sheet 'Samples'), CATDS: 3.3243349000795501E-2) was 1.57 µM; in the assay with CSNK2A2 (compound concentrations: 100 nM and 1000 nM (sheet 'Samples'), CATDS: 3.3167701686651403E-2), 1.58 µM; in the assay with HCK (compound concentrations: 100 nM and 1000 nM (sheet 'Samples'), CATDS: 3.6036002051639801E-2) it was 1.17 µM; with Q6ZSR9, 0.898 µM. In the case of `COc1cc(F)c(F)c(F)c1C(=O)c1cnc(NC2CCN(S(C)(=O)=O)CC2)nc1N` [RO4600703-000], the potency estimated from few doses in the assay on ACOX1 (setting [1]) is 1.01 µM; in the assay with CLK1, 0.729 µM. For the molecule `Clc1ccc(-c2nn3ncccc3c2-c2ccnc(Nc3ccccc3)n2)cc1` [GW829055X], in the assay on HCK (compound concentrations: 100 nM and 1000 nM (sheet 'Samples'), CATDS: 3.5992477058575501E-2), the potency estimated from few doses is 1.5 µM. As to `COc1ccccc1C(=O)c1cnc(NC2CCN(S(C)(=O)=O)CC2)nc1N` [RO4514610-000], in the assay on ACOX1 (setting [1]), the potency estimated from few doses is 2.19 µM. On to `CC(=O)Nc1ccc2c(C3=C(c4cn(C)c5ccccc45)C(=O)NC3=O)cn(C)c2c1` [RO0317596-000], for which the potency estimated from few doses in the assay with ACOX1 (compound concentrations: 100 nM and 1000 nM (sheet 'Samples'), CATDS: 0.20475693554228799) is 0.453 µM. Turning to `Cn1cc(C2=C(c3cccc([N+](=O)[O-])c3)C(=O)NC2=O)c2ccccc21` [RO0317474-000], the potency estimated from few doses in the assay on ACOX1 (compound concentrations: 100 nM and 1000 nM (sheet 'Samples'), CATDS: 0.177541909552099) was 0.937 µM. `COc1ccc(C2=NC(c3ccc(Cl)cc3F)C(C(=O)Nc3ccc4[nH]ncc4c3)=C(C)N2)cn1.O=C(O)C(F)(F)F` (stereo not drawn) [GSK534913A]: in the assay with ACOX1 (setting [1]), the potency estimated from few doses is 1.05 µM.

On to `CCCN1CCC(Oc2cc(Nc3nc(Nc4cccc(F)c4C(N)=O)c4cc[nH]c4n3)c(OC)cc2Cl)CC1` [GSK1713088A], for which the potency estimated from few doses in the assay with ACOX1 (compound concentrations: 100 nM and 1000 nM (sheet 'Samples'), CATDS: 0.172971631917821) was 2.22 µM. Regarding `COc1cc(N2CCN(C(C)C)CC2)ccc1Nc1nc(Nc2cccc(F)c2C(=O)O)c2cc[nH]c2n1` [GSK1819799A], the potency estimated from few doses was 1.13 µM with FRK (CATDS: 5.2265489654336902E-2) and 0.352 µM in the assay on GAK. In the case of `Cl.Oc1ccc2ncnc(Nc3ccc(OCc4ccccc4)cc3)c2c1` [GI262866A], the figures for the potency estimated from few doses in the assay with ACOX1 (setting [1]) and in the assay on RIPK2 (setting [1]) were 0.83 µM and 0.923 µM, respectively. With `NC(=O)c1cccnc1COc1cc(-c2ccc(N3CCOCC3)nc2)cc2ncccc12` [BI01125081], the potency estimated from few doses in the assay with HCK (setting [1]) was 1.35 µM.

As to `Cn1cc(C2=C(c3cn(CCCN/C(N)=N/[N+](=O)[O-])c4ccccc34)C(=O)NC2=O)c2ccccc21` [RO0318161-000], the potency estimated from few doses with ACOX1 (compound concentrations: 100 nM and 1000 nM (sheet 'Samples'), CATDS: 0.32839321732103) was 1.1 µM. For `COc1cccc(C2=C(c3cn(C)c4c(C)cccc34)C(=O)NC2=O)c1` [RO3301012-000], the potency estimated from few doses with ACOX1 (compound concentrations: 100 nM and 1000 nM (sheet 'Samples'), CATDS: 0.48882093351054501) is 0.0979 µM; in the assay on RIPK2 (compound concentrations: 100 nM and 1000 nM (sheet 'Samples'), CATDS: 0.14252909212912099) it was 0.77 µM. With `Cl.Fc1cccc(COc2ccc(Nc3ncnc4cc(-c5ccc[nH]5)sc34)cc2Cl)c1` [GW693881A], the potency estimated from few doses in the assay with ACOX1 (compound concentrations: 100 nM and 1000 nM (sheet 'Samples'), CATDS: 0.17026663208719101) is 1.17 µM. As for `Nc1ncnc2c1ncn2-c1cccc(F)c1` [SKF-97560], the potency estimated from few doses with FRK (CATDS: 4.1342549308714401E-2) is 0.681 µM; with FYN it was 1.08 µM; with PTK6, 0.582 µM; in the assay with RET it was 0.08 µM; with RIPK2 (compound concentrations: 100 nM and 1000 nM (sheet 'Samples'), CATDS: 0.22838556729877599) it was 0.0349 µM; in the assay with RIPK3, 0.948 µM.
